Screening data deposited in PubChem by National Center for Advancing Translational Sciences (NCATS).
L3MBTL1 block – blocks human L3MBTL1; AlphaScreen L3MBTL1–H3K9me1 peptide binding; 230,000 compounds, 0.66% hits; Q9Y468; AID 485360; Potency, µM (titrated, usually from 57.1 µM), hits mostly inhibitors; note: nearly all actives have a fitted effect of over 60% in size
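Displacement of a biotinylated histone H3(1-15) peptide monomethylated at Lys9 (75 nM) from L3MBTL1 (50 nM) was measured by AlphaScreen after a 30 min room-temperature compound incubation; cefsulodin titration served as intraplate control.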
HP1b binding inh – HP1-beta chromodomain-methylated histone interaction inhibition. AID 540317. 390,000 compounds, 0.56% hits. Potency, µM (titrated, usually from 114 µM), hits mostly inhibitors. AlphaScreen HP1-beta / biotin-H3K9me3 peptide binding. P83916; note: nearly all actives have a fitted effect of over 70% in size
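AlphaScreen: HP1-beta (50 nM) preformed 30 min with biotin-H3(1-18)K9me3 peptide (50 nM) in PBS pH 7.4, 0.01% Tween-20. Compound added for 30 min at RT, then streptavidin donor/nickel chelate acceptor beads (10 ug/mL) for 30 min.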
JMJD2E inh – blocks human JMJD2E demethylase activity | B2RXH2 | JMJD2E catalytic domain, FDH-coupled NADH fluorescence (FDH is formaldehyde dehydrogenase) | Potency, µM (top dose mostly 57.1 µM), most hits filed as inhibitors | 230,000 compounds, 1.6% hits; active = well fitted inhibition curve with a large enough effect, not every such curve was filed as active; inconclusive = small, poorly fitted or top-dose-only effect, or another doubt; inactive = no such curve, though single readings can be large or run the other way; note: nearly all actives have a fitted effect of over 50% in size
BAZ2B inh – inhibitors of human BAZ2B bromodomain | Q9UIF8 | AlphaScreen BAZ2B-H3K14Ac peptide displacement | Potency, µM (highest dose often 114 µM), most hits filed as inhibitors | 360,000 compounds, 4.4% hits; note: nearly all actives have a fitted effect of over 60% in size
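In this displacement format the biotinylated H3(5-23) peptide acetylated at Lys14 serves as ligand at 50 nM, with BAZ2B at 50 nM in PBS pH 7.4 containing 0.01% Tween-20. Donor and acceptor beads are 10 ug/mL final.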
PI5P4Ka inh – PI5P4K alpha (human) kinase inhibition. P48426. PI5P4Kalpha enzyme, ADP-Glo luminescence, 60 min; active compounds read low. max response, %. 330,000 compounds, 1.2% hits. AID 652105; active = max response of -50% or lower; inconclusive = between -30% and -50%; inactive = -30% or higher; note: value at the top dose of about 77 µM
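Luminescence from ADP-Glo served as readout of PI5P4Kalpha activity in a qHTS format. Reaction: enzyme, substrate, compound, ATP at 5 microM final, 60 min at RT.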
JMJD2A Tudor – JMJD2A Tudor domain (human) inhibition; O75164; AlphaScreen JMJD2A-Tudor / H3K4me3 peptide binding; Potency, µM (doses to about 114 µM), hits mostly inhibitors; 390,000 compounds, 4.4% hits; note: nearly all actives have a fitted effect of over 50% in size
Target sequence (O75164 whole entry, looked up, the tested form may be a part): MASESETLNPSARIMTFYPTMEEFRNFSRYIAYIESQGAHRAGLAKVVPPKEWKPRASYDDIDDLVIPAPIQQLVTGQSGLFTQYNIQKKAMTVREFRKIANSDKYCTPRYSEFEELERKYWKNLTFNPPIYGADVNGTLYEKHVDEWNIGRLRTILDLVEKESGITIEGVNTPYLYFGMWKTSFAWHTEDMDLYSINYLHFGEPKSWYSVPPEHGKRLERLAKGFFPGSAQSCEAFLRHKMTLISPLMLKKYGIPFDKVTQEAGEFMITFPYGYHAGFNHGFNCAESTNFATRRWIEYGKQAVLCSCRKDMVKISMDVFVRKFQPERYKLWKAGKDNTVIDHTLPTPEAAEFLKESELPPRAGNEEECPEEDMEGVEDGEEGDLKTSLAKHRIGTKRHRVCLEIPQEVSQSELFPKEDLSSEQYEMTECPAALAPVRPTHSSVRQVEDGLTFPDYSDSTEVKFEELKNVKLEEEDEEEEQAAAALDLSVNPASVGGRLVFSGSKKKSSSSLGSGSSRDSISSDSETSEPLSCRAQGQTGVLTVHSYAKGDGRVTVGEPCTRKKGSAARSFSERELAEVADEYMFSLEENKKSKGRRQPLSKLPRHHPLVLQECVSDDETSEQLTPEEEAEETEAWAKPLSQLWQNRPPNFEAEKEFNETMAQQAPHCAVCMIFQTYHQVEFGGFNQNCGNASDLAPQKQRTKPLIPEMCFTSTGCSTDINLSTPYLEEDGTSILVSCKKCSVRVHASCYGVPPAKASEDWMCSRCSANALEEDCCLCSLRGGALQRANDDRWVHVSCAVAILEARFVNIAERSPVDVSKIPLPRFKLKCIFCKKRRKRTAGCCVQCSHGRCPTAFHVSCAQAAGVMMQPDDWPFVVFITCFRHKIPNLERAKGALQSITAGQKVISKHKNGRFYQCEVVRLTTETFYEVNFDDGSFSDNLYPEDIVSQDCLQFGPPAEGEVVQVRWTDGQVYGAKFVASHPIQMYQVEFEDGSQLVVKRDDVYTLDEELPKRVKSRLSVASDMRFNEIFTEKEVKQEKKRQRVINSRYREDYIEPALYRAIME
Hits are given with their value; [ ] = remark or other dose. Sampled rows, rich in hits. Any-hit rate of the full collection: about 5.7%. Unless noted, calls come from the whole dose curve; as a rule, active = well fitted inhibition curve with a large enough effect; inconclusive = small, poorly fitted or top-dose-only effect; inactive = no such curve, though single readings can be large or run the other way.

For COc1ccc(-c2csc(N(CCCN3CCOCC3)C(=O)c3ccco3)n2)cc1 the results were L3MBTL1 block inactive, HP1b binding inh inconclusive, JMJD2E inh inactive, BAZ2B inh inconclusive, PI5P4Ka inh inactive and JMJD2A Tudor 100µM.
`COc1ccc(CCNCC(O)c2ccccc2)cc1` (configuration not stated) gave L3MBTL1 block inactive, HP1b binding inh inactive, JMJD2E inh 7.94µM, BAZ2B inh 56.2µM, PI5P4Ka inh inactive and JMJD2A Tudor 5.01µM.
CC(NC(=O)CCC(=O)Nc1ccccc1O)c1ccccc1 (configuration not stated) was read as HP1b binding inh inactive, PI5P4Ka inh inactive and JMJD2A Tudor inactive.
Screening CCc1ccc(C(=O)c2cn(CC(=O)Nc3ccc4c(c3)OCO4)c3cc(OC)c(OC)cc3c2=O)cc1 returned HP1b binding inh inactive, BAZ2B inh 79.4µM and JMJD2A Tudor inactive.
Screening Cc1nc(C)c(C(=O)OCC(=O)Nc2cccc(C)c2C)s1 returned L3MBTL1 block inactive, HP1b binding inh inactive, BAZ2B inh inactive, PI5P4Ka inh inactive and JMJD2A Tudor inactive.
COc1ccccc1N1CCN(CC(=O)N2N=CCC2c2ccccc2)CC1 (configuration not stated) was read as L3MBTL1 block inconclusive, HP1b binding inh inactive, JMJD2E inh inactive, BAZ2B inh inactive, PI5P4Ka inh inactive and JMJD2A Tudor inactive.
For COc1cccc(Cn2c(=O)n(-c3ccc(Br)cc3F)c(=O)c3sc4ccccc4c32)c1 the results were HP1b binding inh inactive, BAZ2B inh inactive and JMJD2A Tudor inactive.
Cc1cc(OCCN2CCOCC2)ccc1[N+](=O)[O-] was read as L3MBTL1 block inactive, HP1b binding inh inconclusive, JMJD2E inh inconclusive, BAZ2B inh 50µM, PI5P4Ka inh inactive and JMJD2A Tudor 0.71µM.
`C=C(C)C(=O)Nc1cccc(C2=NOC3(C2)C[C@@H](C(N)=O)N(C(=O)/C(C)=C/C)C3)c1` (some centres not stated) gave HP1b binding inh 3.5µM, JMJD2E inh inactive, BAZ2B inh 1.8µM, PI5P4Ka inh inconclusive and JMJD2A Tudor 3.2µM.
For Cn1cc(S(=O)(=O)N2CCCC(C(=O)O)C2)cn1 (configuration not stated) the results were L3MBTL1 block inactive, HP1b binding inh inactive, JMJD2E inh inactive, BAZ2B inh inactive, PI5P4Ka inh inactive and JMJD2A Tudor inactive.
Screening CCC(C)C(NC(=O)OC(C)(C)C)C(=O)NC1COC2CC(n3ccc(=O)[nH]c3=O)OC12 (configuration not stated) returned HP1b binding inh inactive and JMJD2A Tudor inactive.
CCS(=O)(=O)c1ccc2oc(Nc3cc(C)cc(C)c3)nc2c1 was read as L3MBTL1 block inactive, HP1b binding inh inactive, JMJD2E inh inactive, BAZ2B inh inactive and JMJD2A Tudor inactive.
`O=C(NCCO)C(=O)Nc1c2c(nn1-c1ccc(F)cc1)CSC2` gave HP1b binding inh inactive, BAZ2B inh inactive and JMJD2A Tudor inactive.
For COc1ccc(NCCC(O)c2ccc(Cl)cc2)cc1 (configuration not stated) the results were HP1b binding inh inconclusive, BAZ2B inh 45µM, PI5P4Ka inh inactive and JMJD2A Tudor 56µM.
O=C(c1ccc(-n2c(SCc3cccc(F)c3)nc3ccccc3c2=O)cc1)N1CCOCC1 was read as L3MBTL1 block inactive, HP1b binding inh inactive, JMJD2E inh inactive, BAZ2B inh inactive, PI5P4Ka inh inactive and JMJD2A Tudor 40µM.
CCOC(=O)c1c(-c2ccc(C)cc2)csc1NC(=O)CCN1CCOCC1 was read as L3MBTL1 block inactive, HP1b binding inh inconclusive, JMJD2E inh 32µM, BAZ2B inh 32µM, PI5P4Ka inh inactive and JMJD2A Tudor 6.3µM.
For Brc1ccc(CN2CCN(Cc3c[nH]c4ccccc34)CC2)cc1 the results were HP1b binding inh 22µM, BAZ2B inh 40µM, PI5P4Ka inh inactive and JMJD2A Tudor 2.2µM.
COc1cc(-n2nc(C)c3c2OC(N)=C(C#N)C3c2ccccc2)c(Cl)c(Br)c1O (configuration not stated) was read as HP1b binding inh 45µM, JMJD2E inh inactive, BAZ2B inh 45µM, PI5P4Ka inh -57 and JMJD2A Tudor inactive[11.4 µM].
For CN(C)C(=N)c1n[nH]nc1SCc1ccccc1 the results were L3MBTL1 block inactive, HP1b binding inh inactive, JMJD2E inh inactive, BAZ2B inh 79.4µM, PI5P4Ka inh inactive and JMJD2A Tudor inactive.
Cc1ccc(-c2nc3s/c(=C\c4ccco4)c(=O)n3n2)cc1 was read as L3MBTL1 block inconclusive, HP1b binding inh inactive, JMJD2E inh inactive, BAZ2B inh 50µM and JMJD2A Tudor 50µM.
`CC(=O)N=c1sc2nc3ccccc3nc2n1N(C(C)=O)C(C)=O` gave HP1b binding inh inconclusive, JMJD2E inh inconclusive, BAZ2B inh 50.1µM and JMJD2A Tudor 7.94µM.
COc1ccc(CCNC(=O)CSc2ccc3nnc(CCNC(=O)c4ccccc4)n3n2)cc1OC was read as HP1b binding inh inactive, BAZ2B inh inactive, PI5P4Ka inh inactive and JMJD2A Tudor inactive.
`Cc1ccc(C)c(NS(=O)(=O)c2ccc3c(c2)n(C)c(=O)n3C)c1` gave HP1b binding inh inactive, BAZ2B inh inactive and JMJD2A Tudor inactive.
CCc1ccccc1NC(=O)C(=O)NCCc1sc(-c2cccc(F)c2)nc1C was read as HP1b binding inh inactive, BAZ2B inh inactive and JMJD2A Tudor inactive.
COC(=O)c1ccc2c(c1)SC1=C(CCCC1=O)N2 was read as L3MBTL1 block inactive[11.4 µM], HP1b binding inh inactive, JMJD2E inh inactive, BAZ2B inh 40µM, PI5P4Ka inh inactive and JMJD2A Tudor inactive.
Screening Cc1cc(N2CCN(c3ccc(C(F)(F)F)cc3[N+](=O)[O-])CC2)c2ccccc2n1 returned L3MBTL1 block inactive, HP1b binding inh inactive, BAZ2B inh 25µM, PI5P4Ka inh inactive and JMJD2A Tudor 45µM.
Screening COc1cc(S(=O)(=O)N(Cc2cccnc2)Cc2cccc(OC)c2OC)ccc1-n1cnnn1 returned HP1b binding inh inactive, JMJD2E inh inactive, BAZ2B inh 79µM, PI5P4Ka inh inactive and JMJD2A Tudor inactive.
For COC(=O)c1c(C)[nH]c(O)c1C=Nc1ccc(C(C)C)cc1 the results were L3MBTL1 block inactive, HP1b binding inh inconclusive, JMJD2E inh inactive, BAZ2B inh 35µM, PI5P4Ka inh inactive and JMJD2A Tudor 45µM.
For CC(C)(C)c1ccc(COc2ccsc2C(=O)O)cc1 the results were L3MBTL1 block inactive, HP1b binding inh inactive, JMJD2E inh inactive, BAZ2B inh inactive, PI5P4Ka inh inactive and JMJD2A Tudor inactive.
For O=C1c2cccc(NCCCNCCO)c2C(=O)c2cccc(NCCCNCCO)c21 the results were HP1b binding inh inconclusive, PI5P4Ka inh inactive and JMJD2A Tudor 50µM.
Screening CCN1C=C(Cc2ccc(F)cc2)C2=C(C1)C(c1ccc(F)cc1)C(C#N)=C(N)O2 (configuration not stated) returned HP1b binding inh inactive, JMJD2E inh inconclusive, BAZ2B inh inconclusive, PI5P4Ka inh inactive and JMJD2A Tudor 50µM.
Screening Cc1nn(CCc2n[nH]c(=S)n2C2CCCCC2)c(C)c1Br returned L3MBTL1 block inactive, HP1b binding inh inactive, JMJD2E inh inactive, BAZ2B inh inactive and JMJD2A Tudor 79µM.
Cc1cc2ccccn2c1C(C[N+](=O)[O-])c1ccc(N(C)C)cc1 (configuration not stated) was read as L3MBTL1 block inactive, HP1b binding inh inconclusive, JMJD2E inh inconclusive, BAZ2B inh 8.91µM, PI5P4Ka inh inactive and JMJD2A Tudor 11.2µM.
`CCn1cc(C(=O)NCc2ccccc2OC)c(=O)c2cc(S(=O)(=O)N3CCCCC3)ccc21` gave HP1b binding inh inactive and JMJD2A Tudor inactive.
